Experimental data reported in PubChem BioAssay (NCI).
This is part of a sample that, as a whole, favours compounds with a hit. Of some 79,000 tested, about 15% had one in any assay. Values without a mark were called inactive. Active and inactive are the calls of the source. Cut-off read from the data, not from the text of the source: active = growth inhibition above about 70%; inactive = the rest.

Tests used:
[1] = NCI Yeast Anticancer Drug Screen. Data for the rad50 strain (AID 155);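 note: 0% = growth of vehicle-only cultures of the same strain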; details: S. cerevisiae rad50 strain growth inhibition, stronger effect = higher value
In short: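 Genetically altered yeast (DNA repair pathway); compound treatment; growth inhibition vs vehicle ctrl.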

[2] = NCI Yeast Anticancer Drug Screen. Data for the mec2-1 strain (AID 157); details: S. cerevisiae mec2-1 strain, stronger effect = higher value
In short: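 Strain: mec2-1 (DNA repair/cell cycle alteration). Compound exposure, then growth measured; inhibition expressed relative to vehicle.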

[3] = NCI Yeast Anticancer Drug Screen. Data for the sgs1 mgt1 strain (AID 161);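 note: 0% = growth of cultures given vehicle only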; details: S. cerevisiae sgs1 mgt1 strain, stronger effect = higher value
In short: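 Test agents were incubated with a DNA-repair-mutant yeast strain. Growth was then read and compared against vehicle-treated controls.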

[4] = NCI Yeast Anticancer Drug Screen. Data for the cln2 rad14 strain (AID 165);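 note: 0% = growth equal to vehicle treated cultures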; details: S. cerevisiae cln2 rad14 strain, stronger effect = higher value
In short: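 Compounds are applied to the cln2 rad14 yeast strain, and growth is then compared with that of vehicle-treated cultures to give inhibition.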

[5] = NCI Yeast Anticancer Drug Screen. Data for the bub3 strain (AID 167); details: S. cerevisiae bub3 mutant strain, stronger effect = higher value
In short: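 Yeast carrying a defined mutation is treated with each compound, and growth is compared with that of vehicle-exposed cells to give inhibition.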

[6] = NCI Yeast Anticancer Drug Screen. Data for the mlh1 rad18 strain (AID 175); details: S. cerevisiae mlh1 rad18 strain growth inhibition, stronger effect = higher value
In short: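 Read-out is yeast growth inhibition, calculated against vehicle-only controls. The compound was applied to a strain engineered with DNA damage repair alterations.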

[7] = at 5.0 µM (retest, dose inferred, filed as 0.5)
[8] = at 50.0 µM (retest, dose inferred, filed as 5.0)

Compound	growth inhibition [1, 7] [%]	growth inhibition [1, 8]	growth inhibition ([1]; at 50.0 µM)	growth inhibition [2, 7] [%]	growth inhibition [2, 8]	growth inhibition ([2]; at 50.0 µM)	growth inhibition [3, 7] [%]	growth inhibition [3, 8]	growth inhibition ([3]; at 50.0 µM)	growth inhibition [4, 7] [%]	growth inhibition [4, 8]	growth inhibition ([4]; at 50.0 µM)	growth inhibition [5, 7] [%]	growth inhibition [5, 8]	growth inhibition ([5]; at 50.0 µM)	growth inhibition [6, 7] [%]	growth inhibition [6, 8]	growth inhibition ([6]; at 50.0 µM)
O=C(Cl)C(c1ccccc1)(c1ccccc1)c1ccccc1	-3	98% (active)	98.2% (active)	14	97% (active)	95.1% (active)	-10	98% (active)	97.8% (active)	18	98% (active)	92% (active)	10	98% (active)	94.7% (active)	-8	99% (active)	96.3% (active)
Oc1c(Br)ccc2c(O)c(Br)ccc12	42	93% (active)	89.7% (active)	51	94% (active)	91% (active)	36	98% (active)	92.5% (active)	57	98% (active)	90.5% (active)	53	97% (active)	90.8% (active)	31	88% (active)	89.4% (active)
C/C(=N\NC(=S)NC12CC3CC(CC(C3)C1)C2)c1ccccn1	5	95% (active)	97% (active)	3	97% (active)	97.9% (active)	6	98% (active)	98% (active)	-5	93% (active)	94.7% (active)	0	97% (active)	97.1% (active)	-7	97% (active)	97.3% (active)
CCCCCCCCCCCCCC(=O)CBr	11	84% (active)	87.5% (active)	4	85% (active)	80.1% (active)	35	99% (active)	84.5% (active)	2	68%	66.2%	9	98% (active)	85.8% (active)	5	90% (active)	81.1% (active)
CC/C(=C\c1cccc(OC)c1)c1ccncc1	17	84% (active)	94.7% (active)	12	92% (active)	94.2% (active)	40	91% (active)	95.3% (active)	14	81% (active)	90.3% (active)	35	89% (active)	94.8% (active)	32	87% (active)	93.9% (active)
CC(=O)[O-].O=C(N/N=C/c1ccccc1[O-])c1ccccc1.[Zn+2]	-3	61%	-2.05%	6	89% (active)	14.6%	1	86% (active)	55.8%	-5	32%	-16.9%	-10	70% (active)	0.3%	9	91% (active)	32%
O=[N+]([O-])c1ccc(NS(=O)(=O)c2ccc(Cl)c(Cl)c2Cl)c([N+](=O)[O-])c1	22	18%	78.2% (active)	24	21%	42.1%	31	38%	81% (active)	16	25%	45.1%	11	10%	7.15%	22	20%	75.2% (active)
Ic1ccc2c(c1)N(c1ccccc1)c1cc(N=c3ccc4nc5ccc(I)cc5n(-c5ccccc5)c-4c3)ccc1N2	-3	15%	81.5% (active)	12	4%	93.6% (active)	-4	-13%	76% (active)	1	29%	91.8% (active)	-8	11%	97.3% (active)	-7	18%	93.9% (active)
O=C(COc1ccc(Cl)cc1)OCCO	0	0%	4.9%	-4	0%	-5.75%	-3	-1%	0.4%	3	5%	40.4%	2	4%	-5.6%	3	5%	-25.6%
O=C(CSSCC(=O)Nc1ccccc1)Nc1ccccc1	-6	15%	29.6%	1	35%	17.5%	1	-10%	54.8%	-5	10%	48.2%	-12	6%	22.8%	-12	19%	22%
S=C(N/N=C(/c1ccccc1)c1ccccn1)Nc1ccccc1	2	90% (active)	84.3% (active)	14	95% (active)	73.5% (active)	20	95% (active)	85.3% (active)	-9	94% (active)	60.4%	2	93% (active)	76.2% (active)	13	94% (active)	90% (active)
COc1ccc(C2CN(C(=O)c3ccccc3)N=C(c3ccccc3)O2)cc1 (stereo not given)	-1	-16%	93.7% (active)	-8	1%	93.2% (active)	1	-46%	93.7% (active)	-5	-8%	90.2% (active)	-4	-67%	90% (active)	-6	-6%	95% (active)
S=c1[nH]c2cc(Cl)ccc2s1.[Zn+2]	-2	91% (active)	95.3% (active)	8	96% (active)	97.8% (active)	3	97% (active)	93.3% (active)	-2	95% (active)	96.7% (active)	12	92% (active)	97% (active)	0	96% (active)	97.5% (active)
O=C1C(Br)=C(Sc2ccc([N+](=O)[O-])cc2)C(=O)c2ccccc21	56	90% (active)	93.5% (active)	64	94% (active)	96.7% (active)	51	96% (active)	96.6% (active)	11	91% (active)	84.2% (active)	65	96% (active)	96.6% (active)	33	92% (active)	97% (active)
CN(C)CC[N+](C)(C)Cc1ccc(C[N+](C)(C)CC[N+](C)(C)Cc2ccc(CCl)cc2)cc1	0	0%	99% (active)	-39	-1%	98% (active)	-1	2%	97.9% (active)	1	2%	96% (active)	-6	2%	97.8% (active)	-1	-1%	98.7% (active)
c1ccc2c(c1)oc1cc3c(cc12)CCCN3	18	97% (active)	91.7% (active)	19	98% (active)	10.3%	7	98% (active)	74.7% (active)	3	97% (active)	4.4%	19	98% (active)	77.7% (active)	18	98% (active)	43.5%
Cc1ccc(-c2c(C#N)c(S)n(NS(=O)(=O)c3ccccc3)c(=O)c2C#N)cc1	28	89% (active)	60.1%	12	91% (active)	80% (active)	32	94% (active)	83.8% (active)	47	64%	29.4%	53	94% (active)	71.2% (active)	16	66%	75.6% (active)
O=c1oc(-c2ccc(Cl)cc2[N+](=O)[O-])nc2ccccc12	16	10%	77.2% (active)	17	-1%	63.6%	5	6%	70.3% (active)	31	5%	39.2%	-6	6%	66.5%	-23	-13%	68.5%
COC12CC(=O)C(C(C)=O)=C(O)C1(C)c1c(OC(C)=O)c(C)c(O)c(C(C)=O)c1O2 (stereo not given)	17	57%	45.1%	14	63%	52.3%	31	73% (active)	19.2%	19	50%	41%	62	92% (active)	43.5%	19	64%	92.8% (active)
N#CC1C(=O)NC(=O)C(C#N)C1c1ccc(Cl)c(Cl)c1 (stereo not given)	-1	42%	89.2% (active)	-1	35%	39.5%	1	26%	57.5%	-7	-2%	21.9%	-8	34%	58.3%	-2	53%	63.4%
